Most compounds without a hit are left out; they make up all but 5% or so of the library.
EBI2 antag – EBI2 (human) antagonism; 0.81% of 360,000 active; EBI2 beta-arrestin recruitment, luminescence, 7a,25-OHC stimulated; P32249; inhibition, % at 5 µM; in the data active = inhibition above about 38%;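 note: enzyme fragment complementation signal reports receptor beta-arrestin coupling in cells; 0% = agonist plus DMSO wells and 100% = wells without agonist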
AHR activator – activators of human aryl hydrocarbon receptor; AHR-responsive luciferase reporter cells, luminescence; activation, % at 5 µM; 2.5% of 320,000 active; AID 2796; in the data active = activation above about 47%;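 note: 0% = vehicle wells and 100% = reference agonist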
SENP7 block – SENP7 protease inhibition; recombinant SENP7, Z-RLRGG-aminoluciferin luminescence, 40 min; inhibition, % at 5 µM; 1.5% of 330,000 active; AID 434973;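 active = inhibition above about 50% at the single test dose, limit read from the data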;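 note: plate controls were DMSO with enzyme for no effect and no enzyme buffer wells for full effect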
SENP8 block-1 – blocks human SENP8 cleavage of Nedd8 substrate; Q96LD8; recombinant SENP8, Nedd8 substrate fluorescence; inhibition, % at 20 µM; 0.64% of 360,000 active; AID 602440; in the data active = inhibition mostly above about 40%, no sharp cut-off; inactive = mostly below about 27%
SENP6 block – inhibitors of human SENP6 protease; Q9GZR1; Recombinant SENP6 catalytic domain, aminoluciferin luminescence; 1.8% of 330,000 active; inhibition, % at 10 µM; AID 2599;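 active = inhibition above about 50% at the single tested dose, limit read from the data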;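 note: plate controls were DMSO wells with enzyme for no effect and DMSO wells lacking enzyme for full effect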
Target sequence (Q9GZR1 628-1112 limits assumed): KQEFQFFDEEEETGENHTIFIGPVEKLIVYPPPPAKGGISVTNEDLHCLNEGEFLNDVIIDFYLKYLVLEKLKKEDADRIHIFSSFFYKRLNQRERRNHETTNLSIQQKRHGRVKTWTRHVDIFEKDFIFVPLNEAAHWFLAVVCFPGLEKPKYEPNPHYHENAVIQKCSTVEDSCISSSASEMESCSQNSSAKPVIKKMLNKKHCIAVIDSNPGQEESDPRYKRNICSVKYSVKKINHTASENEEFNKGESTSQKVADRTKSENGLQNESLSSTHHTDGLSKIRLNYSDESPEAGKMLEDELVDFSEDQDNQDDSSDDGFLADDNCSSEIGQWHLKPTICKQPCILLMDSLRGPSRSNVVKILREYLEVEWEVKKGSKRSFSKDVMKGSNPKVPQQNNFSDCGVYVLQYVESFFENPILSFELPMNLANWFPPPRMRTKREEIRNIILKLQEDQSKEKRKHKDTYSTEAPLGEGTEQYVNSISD
SENP8 block-2 – inhibitors of human SENP8 protease | purified SENP8, Z-RLRGG-aminoluciferin cleavage, luminescence | Q96LD8 | inhibition, % at 10 µM | 1.2% of 330,000 active; in the data active = inhibition above about 50%
SENP8 confirm – human SENP8 inhibition, confirmed. shares compounds with SENP7 block. Recombinant SENP8, Z-RLRGG-aminoluciferin luminescence, 60 min. inhibition, % at 12.5 µM. 40% of 6,200 active. AID 488912;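 active = mean inhibition across replicates above about 50%, limit read from the data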
SENP6 confirm – human SENP6 inhibition, confirmed; shares compounds with SENP7 block; recombinant SENP6, Z-RLRGG-aminoluciferin luminescence; inhibition, % at 12.5 µM; 58% of 6,200 active; AID 488915
SENP7 confirm – human SENP7 inhibition, confirmed. 69% of 6,200 active. shares compounds with SENP7 block. recombinant SENP7, Z-RLRGG-aminoluciferin luminescence, 40 min. inhibition, % at 12.5 µM
Casp3 select – caspase-3 inhibition (SENP selectivity assay) | inhibition, % at 12.5 µM | 60% of 6,200 active | AID 488918 | purified caspase-3, Z-DEVD-aminoluciferin luminescence, 60 min | shares compounds with SENP7 block;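 active = mean inhibition above about 50%, limit read from the data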;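 note: plate controls were enzyme with DMSO for no effect and wells without caspase-3 for full effect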
Target sequence (P42574 28-227 limits assumed): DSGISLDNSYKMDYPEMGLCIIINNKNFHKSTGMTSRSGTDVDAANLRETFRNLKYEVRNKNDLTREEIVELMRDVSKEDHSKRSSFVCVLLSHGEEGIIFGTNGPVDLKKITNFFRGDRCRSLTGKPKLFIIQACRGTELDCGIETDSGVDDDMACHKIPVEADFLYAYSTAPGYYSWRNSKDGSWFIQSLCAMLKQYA
Luc interf – luminescence interference (SENP counter-screen). shares compounds with SENP7 block. Pre-incubated SENP8/Z-RLRGG-aminoluciferin, luciferase luminescence interference. inhibition, % at 12.5 µM. 39% of 6,200 active;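 active = mean inhibition above about 50% when retested at one dose, limit read from the data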;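 note: plate controls were DMSO wells with completed reaction for no effect and substrate without enzyme for full effect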
Active calls of the source: *; . = not tested or not shown.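 Rule for the calls, unless noted: active = mean inhibition above about 50% in the one-dose retest (limit read from the data); inactive = the rest.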

SMILES | EBI2 antag | AHR activator | SENP7 block | SENP8 block-1 | SENP6 block | SENP8 block-2 | SENP8 confirm | SENP6 confirm | SENP7 confirm | Casp3 select | Luc interf
Cc1nc(Nc2ccccc2)sc1-c1ccccc1 | -0.2 | 72.2* | 89.6* | -110.5 | 90.1* | 82.5* | 93.9* | 93.8* | 99.7* | 70.7* | 37.7
Nc1ccc(/C=C/c2ccc3ncccc3c2)cc1 | 6.8 | -7.1 | 73.8* | -273.4 | 59.5* | 52.5* | 45.8 | 57.3* | 79.5* | 49.0 | 10.6
COc1ccc(-c2nnc(-c3ccc(F)cc3)o2)cc1 | 16.9 | 3.2 | 68.8* | -96.5 | 57.8* | 56.5* | 8.5 | 8.7 | 12.4 | 1.2 | 8.2
C=CCn1c(NC(=O)c2ccc(Br)o2)c(S(=O)(=O)c2ccccc2)c2nc3ccccc3nc21 | 11.4 | 3.7 | 1.6 | -275.5 | 72.7* | 42.4 | 13.3 | 32.4 | 20.0 | 6.0 | 4.2
Cc1ccc(/C=N/NC(=O)c2ccco2)cc1 | 2.4 | 5.0 | 34.3 | 14.2 | 41.4 | 34.4 | . | . | . | . | .
Brc1ccc(/C=N/Nc2ccc3ccccc3n2)cc1 | -2.6 | 68.8* | 58.6* | -104.1 | 78.0* | 62.3* | -4.8 | -7.1 | 17.7 | 25.9 | 1.0
CC(C)CCN1C(=O)c2ccc(C(=O)Nc3ccccc3C(=O)O)cc2C1=O | -12.0 | . | -0.9 | 22.0 | 73.8* | 65.9* | 76.3* | 76.8* | 85.8* | 60.1* | 76.7*
CC(=O)Nc1ccc(NC(=O)Oc2ccccc2)cc1 | -5.6 | 3.8 | 4.5 | -49.1 | -11.6 | -1.1 | . | . | . | . | .
O=C(CSCc1ccc(Cl)cc1)NCc1ccc2c(c1)OCO2 | -9.9 | 1.2 | 2.7 | 0.5 | -8.3 | 4.0 | . | . | . | . | .
COC(=O)CCCC1=CC2=CC(=O)C(C)(OC(=O)c3cccs3)C(=O)C2=CN1C1CCCCC1 (configuration not stated) | -7.5 | 0.8 | -6.1 | 26.6 | 3.8 | 5.0 | . | . | . | . | .
Cc1occc1C(=O)Nc1cccc2ccccc12 | -1.1 | 24.8 | 95.0* | -34.2 | 96.3* | 91.1* | 10.1 | 95.5* | 101.6* | 91.4* | 93.5*
COc1ccc(-c2cc(C3CCN(c4ccc(C(C)=O)cc4[N+](=O)[O-])CC3)[nH]n2)cc1 | 8.9 | -0.3 | -5.0 | 13.4 | -18.2 | -16.7 | . | . | . | . | .
O=C1/C(=C/c2ccco2)Cc2ccccc21 | -10.2 | 2.8 | 2.3 | -34.4 | 65.7* | 32.9 | 47.6 | 66.8* | 90.0* | 71.6* | 28.9
CCOCC(=O)Nc1nc2ccc(OCC)cc2s1 | 0.0 | 1.4 | 62.6* | 7.8 | 71.4* | 36.9 | 56.0* | 50.8* | 81.1* | 78.8* | 61.8*
Cn1ncc2nnn(-c3ccccc3)c(=O)c21 | -5.6 | 17.3 | -2.8 | 13.0 | -9.1 | 2.4 | . | . | . | . | .
CC(C)CCN1C(=O)c2ccc(C(=O)Nc3ccc(O)cc3C(=O)O)cc2C1=O | 6.8 | -0.6 | -8.3 | 2.7 | -9.5 | -3.0 | . | . | . | . | .
Cc1ccc(CNC(=O)CN(C)S(=O)(=O)c2ccc3c(c2)n(C)c(=O)c(=O)n3C)cc1 | 7.2 | -0.6 | 8.6 | -61.6 | -12.8 | -4.0 | . | . | . | . | .
O=C(O)c1ccc(-c2nnc(-c3ccccc3)o2)cc1 | -4.6 | 10.6 | 98.4* | 21.0 | 99.0* | 95.2* | 3.0 | 96.8* | 101.4* | 96.5* | 81.3*
CCOCc1nnc(NC(=O)c2cccs2)s1 | -5.6 | 33.1 | 3.7 | 20.0 | -19.3 | -5.4 | . | . | . | . | .
C/C(=N\Nc1ccccc1C(=O)O)c1ccncc1 | 11.9 | 5.2 | 52.0* | 4.8 | 71.7* | 52.4* | 64.6* | 60.5* | 87.9* | 82.1* | 68.5*
N#Cc1ccccc1S(=O)(=O)N1CCN(CC(=O)NC(=O)NC2CCCCC2)CC1 | 4.3 | 0.8 | -10.0 | 12.3 | -3.2 | -2.4 | . | . | . | . | .
COc1cc(OC)cc(-c2c(Sc3ccccc3)c3cc(-c4ccc5c(c4)OCCO5)ccc3n2C)c1 | 9.0 | . | . | -301.8 | . | . | . | . | . | . | .
COc1ccc(NC(=O)C2CCCN(CCCc3ccccc3)C2)cc1OCC(C)C (configuration not stated) | -1.3 | 0.6 | 10.8 | 17.8 | -4.2 | -18.8 | . | . | . | . | .
O=C(/C=C/Nc1ccc(F)cc1)c1cccs1 | -6.0 | 23.3 | 92.0* | -220.9 | 93.3* | 89.2* | 88.7* | 98.0* | 102.2* | 95.5* | 66.7*
COc1ccc(/C(C)=N/OCC(=O)Nc2nc3ccccc3s2)cc1OC | 7.5 | 40.0 | 30.4 | 0.2 | 52.8* | 36.2 | 40.5 | 33.5 | 63.9* | 20.7 | 33.8
SMILES | EBI2 antag | AHR activator | SENP7 block | SENP8 block-1 | SENP6 block | SENP8 block-2 | SENP8 confirm | SENP6 confirm | SENP7 confirm | Casp3 select | Luc interf
N#Cc1ccc(S(=O)(=O)N2CCN(C(=O)c3cn(-c4ccccc4)nc3-c3cccnc3)CC2)cc1 | 2.4 | . | . | 3.2 | . | . | . | . | . | . | .
CN=c1scc(C)n1/N=C/c1ccc2c(c1)OCO2 | -3.8 | -11.3 | 97.0* | -23.5 | 98.3* | 88.1* | 95.0* | 95.6* | 101.7* | 94.7* | 48.4
O=C1/C(=C2\C(=O)N(Cc3ccc(F)cc3)c3ccccc32)SC(=S)N1CCS(=O)(=O)O | -1.5 | 1.5 | -4.9 | 19.5 | 19.5 | 5.6 | . | . | . | . | .
CCOCC(=O)Nc1nc2ccc(S(C)(=O)=O)cc2s1 | -9.4 | 2.9 | 3.8 | 17.2 | -2.4 | 1.8 | . | . | . | . | .
Cc1nc(Cl)sc1C(=O)Nc1cccc(Cl)c1C | -6.0 | -1.1 | 0.3 | 11.0 | -18.9 | -13.3 | . | . | . | . | .
COc1ccc(CC(=O)Nc2cccc(-c3nnc(-c4cccc(C)c4)o3)c2)cc1OC | -9.6 | -5.1 | 1.8 | 15.0 | 8.9 | -2.5 | . | . | . | . | .
O=C(c1cc(-c2ccc3c(c2)OCO3)on1)N1CCCCC1 | -6.2 | 6.5 | 71.9* | -10.0 | 77.9* | 65.6* | 34.4 | 74.2* | 92.6* | 68.2* | 7.5
O=C(O)c1ccnc(SCC(=O)c2ccccc2)c1 | 2.4 | -1.9 | 25.6 | 0.4 | 61.1* | 10.2 | 0.1 | -3.3 | 25.8 | 48.1 | 22.8
N#Cc1ccccc1C[C@H](N)C(=O)NC[C@H]1O[C@@H](n2ccc(N)nc2=O)[C@H](O)[C@@H]1O | -2.0 | . | . | 24.4 | . | . | . | . | . | . | .
O=C(CSc1ccsc1[N+](=O)[O-])NCc1ccco1 | 5.7 | 1.1 | -4.7 | 27.7 | -5.0 | -0.6 | . | . | . | . | .
Cc1oc2cc(O)ccc2c(=O)c1Oc1ccccc1 | -4.2 | 25.5 | -1.9 | -495.8 | 8.7 | 5.5 | . | . | . | . | .
COc1ccc(NC(=O)c2ccc(OCC3CCCO3)cc2)cc1Cl (configuration not stated) | 35.2 | . | 67.3* | -0.8 | 55.5* | 38.1 | 8.2 | 39.8 | 73.4* | 39.2 | 4.4
O=C(O)c1ccc(N=Nc2c(O)ccc3ncccc23)cc1 | 11.6 | 2.1 | 100.4* | 37.7 | 96.7* | 96.9* | 98.6* | 99.2* | 102.3* | 89.1* | 61.7*
CCOc1ccc2nc(-c3ccccc3)[nH]c2c1 | 2.2 | -5.6 | 88.7* | -276.8 | 87.8* | 69.5* | 84.7* | 82.4* | 94.2* | 85.4* | 83.6*

Compound activity as filed in PubChem BioAssay.
